# Only a selection was taken, and hits are over-represented in it overall.
# Cycloheximide cs = Cycloheximide Counterscreen for Small Molecule Inhibitors of Shiga Toxin | cell reporter, cycloheximide protein synthesis inhibition counterscreen | max response, % | 12% of 300,000 active | AID 2314, 2010; in the data active = max response mostly above about 13%, no sharp cut-off; inactive = mostly below about 14%; also: read at 38.3 µM for the half of the compounds with a filed dose
# SARS PLpro yeast-1 = qHTS of Yeast-based Assay for SARS-CoV PLP; 0.19% of 330,000 active; Potency, µM (doses to about 32.9 µM), most hits filed as activators; S. cerevisiae expressing SARS-CoV PLpro, growth rescue; also: nearly all actives have a fitted effect of over 55% in size
# LmPK inhibitor = qHTS Assay for Inhibitors of Leishmania Mexicana Pyruvate Kinase (LmPK). 0.37% of 290,000 active. AID 1721, 2009. purified LmPK, Kinase-Glo ATP luminescence, 1 h. Potency, µM (top dose mostly 57.5 µM), hits mostly inhibitors. Q27686; active = well fitted curve in the direction sought with a large enough effect; inconclusive = small, poorly fitted or top-dose-only effect, or another doubt; inactive = no such curve, though single readings can be large; an effect the other way counts as inactive or inconclusive
# Target sequence (Q27686 whole entry, looked up): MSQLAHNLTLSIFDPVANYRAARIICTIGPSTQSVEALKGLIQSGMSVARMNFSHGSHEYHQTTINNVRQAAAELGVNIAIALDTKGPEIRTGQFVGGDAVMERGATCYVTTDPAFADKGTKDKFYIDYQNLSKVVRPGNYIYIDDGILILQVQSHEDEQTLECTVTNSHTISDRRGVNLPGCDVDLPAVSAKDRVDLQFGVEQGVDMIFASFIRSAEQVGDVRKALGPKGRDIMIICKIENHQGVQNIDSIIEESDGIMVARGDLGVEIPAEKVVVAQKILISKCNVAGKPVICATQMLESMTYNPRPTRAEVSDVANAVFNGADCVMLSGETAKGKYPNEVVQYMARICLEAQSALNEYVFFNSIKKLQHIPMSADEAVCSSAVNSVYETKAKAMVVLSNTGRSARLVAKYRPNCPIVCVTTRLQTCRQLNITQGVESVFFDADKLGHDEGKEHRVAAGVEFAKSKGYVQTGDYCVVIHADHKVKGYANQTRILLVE
#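 ATP generated from ADP (0.1 mM) and PEP (0.5 mM) by 0.1 nM LmPK over 1 h at room temperature (pH 7.2 imidazole buffer) was detected by coupled luciferase luminescence. Values were normalized to uninhibited and no-enzyme wells.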
# NS1 inh = qHTS Assay for Inhibitors of Influenza NS1 Protein Function; 0.4% of 270,000 active; AID 2326, 2010; Potency, µM (doses to about 46.1 µM); also: actives are rising curves; nearly all actives have a fitted effect of over 50% in size
#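 In this qHTS, NS1 from influenza A is expressed in budding yeast, where it slows growth. Cells are switched from glucose to 2% galactose medium (pH 6.0, -URA), treated with compound, and growth recovery is read at OD600.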
# Shiga toxin inh = A qHTS for Small Molecule Inhibitors of Shiga Toxin. Vero cells, Shiga toxin protein synthesis inhibition reporter. inhibition, % at 38.7 µM. 9.2% of 290,000 active; in the data active = inhibition mostly above about 28%, no sharp cut-off; inactive = mostly below about 43%
# TbPYK inhibitor = qHTS of Trypanosoma Brucei Inhibitors; pyruvate kinase (Trypanosoma brucei), Q57TT1; TbPYK enzyme, Kinase-Glo Plus ATP luminescence, 45 min; Potency, µM (doses to about 76.8 µM), most hits filed as inhibitors; 0.12% of 410,000 active; active = well fitted curve in the direction sought with a large enough effect; inconclusive = small, poorly fitted or top-dose-only effect, or another doubt; inactive = no such curve, though single readings can be large; an effect the other way counts as inactive or inconclusive; also: nearly all actives have a fitted effect of over 50% in size
#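 Activity of T. brucei pyruvate kinase was followed by Kinase-Glo Plus luminescence after the enzyme reacted 45 min at room temperature with 130 uM ADP (final) and substrate. Test compounds were added before ADP at multiple concentrations.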
# SARS PLpro yeast-2 = qHTS of Yeast-based Assay for SARS-CoV PLP: Hit Validation; 19% of 1,000 active; yeast expressing SARS-CoV PLpro, growth phenotype rescue; AID 652038, 2013; shares compounds with SARS PLpro yeast-1; calls only; call rule not given here
# Numbers stand for hits; - = inactive; ? = inconclusive; . = no result given; + = active, no number; [ ] = remark or other dose. Unless noted, calls follow the shape of the full dose curve.
SMILES,Cycloheximide cs,SARS PLpro yeast-1,LmPK inhibitor,NS1 inh,Shiga toxin inh,TbPYK inhibitor,SARS PLpro yeast-2
CCCC(CCC)C(=O)Nc1cccc(-c2nc3cccnc3s2)c1,.,.,.,.,.,-,.
O=C(CSc1nnc(-c2ccccc2O)n1Cc1ccccc1)NNC(=O)c1ccccc1O,-,6.31µM,-,-,-,-,+
COc1ccc(CC(=O)Nc2nc(C)cs2)cc1OC,-,-,-,-,-,-,.
CN(C)C(Cc1ccccc1)C(=O)c1ccc(-c2ccccc2)cc1 (stereo unspecified),-,3.2µM,-,-,-,-,-
CCCCc1cc2c(=O)c(C(=O)OC)c[nH]c2cc1OCc1ccccc1,.,.,.,.,.,-,.
CCOC(=O)C/C(C)=N\Nc1nc(-c2ccccc2)cs1,-,-,-,.,-,-,.
C/C(=N\NC(N)=S)c1ccc(Cl)s1,-,10µM,-,-,-,-,?
CC1=CC(C)C(=O)N(CCN2CCOCC2)C(C)=C1 (stereo unspecified),.,.,.,.,.,-,.
Cc1ccnc2nc(C(=O)OCC(=O)Nc3ccc4c(c3)OCCO4)nn12,.,?,.,.,.,-,-
COc1ccc(NC(=O)c2nc(S(=O)(=O)Cc3ccc(C)cc3)ncc2Cl)cc1,.,.,.,.,.,-,.
CC(C)CC(=O)NC(=S)N1CCN(c2ccc([N+](=O)[O-])cc2Cl)CC1,-,?,-,-,-,-,-
Cc1cc(C)cc(C(=O)n2nc(C)c(S(=O)(=O)N3CCCCCC3)c2C)c1,.,.,.,.,.,-,.
C/C(=N/Oc1nc(C)cc(C)n1)c1ccc(Br)cc1,-,-,-,-,-,-,.
c1ccc(-c2nnc3n2CCCC3)cc1,-,-,-,-,-,-,.
Clc1ccccc1Cn1nnc2c(NCC3CC3)ncnc21,-,-,-,-,-,-,.
O=C(NC(=S)Nc1ccccc1N1CCCC1)c1ccccc1Br,-,-,-,-,-,.,.
Cn1c(=O)n(C)c2cc(NC(=O)CCl)ccc21,23,10µM,-,-,-,-,+
CC(=O)NC(c1cccc([N+](=O)[O-])c1)c1ccc2cccnc2c1O (stereo unspecified),-,1.1µM,-,-,-,-,-
CCc1nccn1CCC(=O)N1CCCC(Nc2ccc(C(C)C)cc2)C1 (stereo unspecified),-,.,-,-,-,-,-
Oc1cccc(C(Nc2nccs2)c2ccc3cccnc3c2O)c1 (stereo unspecified),-,0.45µM,-,.,-,-,+
Cc1ccc(C(=O)Nc2nc(-c3ccccc3)c(-c3ccccc3)o2)cc1,-,10µM,-,-,-,-,+
Cn1c(SCc2ccc(C(F)(F)F)cc2)nc2c([nH]c3ccccc32)c1=O,.,.,.,.,.,-,.
Cc1cccc(NC(=O)Cn2cnc3c(oc4nc5c(cc43)COC(C)(C)C5)c2=O)c1,-,13µM,-,-,-,-,-
COc1cccc(/C=N/NC(=O)c2c(C)nc3ccc(Br)cn23)c1O,-,?,-,.,-,-,-
CCOc1cc(Cl)c(NC(=O)c2ccco2)cc1OCC,-,-,-,-,-,-,.
SMILES,Cycloheximide cs,SARS PLpro yeast-1,LmPK inhibitor,NS1 inh,Shiga toxin inh,TbPYK inhibitor,SARS PLpro yeast-2
CCOC(=O)C(CC)/C(C)=N\NC(=O)c1ccccc1O (stereo unspecified),18,6.3µM,-,-,33,-,-
COc1ccc(-c2nnc(NC(=O)c3cccs3)s2)c(OC)c1,-,-,-,-,-,-,.
Cc1ccc(/C=N/Nc2nc3ccccc3[nH]2)s1,45,2.8µM,?,-,active,-,-
O=C(Nc1ccc(Cl)cc1)OCc1cc(-c2ccccc2Cl)on1,-,-,-,-,-,-,.
CC(COC(=O)c1ccccc1)(COC(=O)c1ccccc1)/[N+]([O-])=C/c1ccccc1,-,?,-,-,-,-,-
Cc1ccccc1CN1CCC(N2CCC(C(=O)NCC3CCCO3)CC2)CC1 (stereo unspecified),-,-,-,-,-,-,.
COc1cc(OC)c(NC(=O)Cn2c(=O)cc(C(F)(F)F)c3c(C)nn(C)c32)cc1Cl,.,.,.,.,.,-,.
CC(C)c1ccc(C(=O)Nc2cccc3cccnc23)cc1,.,.,.,.,.,-,.
Cc1noc(NS(=O)(=O)c2ccc(NC(=O)/C=C/c3ccc(Br)cc3)cc2)c1C,-,-,-,-,-,-,.
Oc1ccc(/C=N/Nc2cc(N3CCCC3)nc(N3CCCC3)n2)cc1O,-,?,-,?,-,-,-
COc1cccc(/C=N/NC(=O)CSc2ccccc2C)c1O,-,22.4µM,-,-,37.4,-,+
O=C(/C=C/c1cccc([N+](=O)[O-])c1)NCC1CCCO1 (stereo unspecified),-,-,-,-,-,-,.
COC(=O)CCCn1c(C)cc(C(=O)CCl)c1C,-,11µM,-,.,-,-,+
C/C(O)=C(/C=Nc1ccccc1)C(=O)Nc1ccccc1,-,-,-,.,-,-,.
Cc1cc(C(=O)NC2CCCc3c2cnn3-c2ccc(C(C)(C)C)cc2)nn1C (stereo unspecified),-,-,-,-,-,-,.
Fc1ccccc1CSc1nnc2ccc(-c3ccncc3)nn12,-,-,-[11.5 µM],.,-,-,.
CN(Cc1ccc(F)cc1)Cc1nc(CCc2ccccc2)no1,-,-,-,-,-,-,.
CCOC(=O)C1=CC[C@@H](c2ccccc2)N(S(=O)(=O)c2ccc(C)cc2)[C@H]1/C=C/c1ccccc1,.,.,.,.,.,-,.
COc1ccc(-c2cc(-c3ccccc3)nc3c2COc2ccccc2-3)cc1,.,.,.,.,.,-,.
CCOc1ccc(NC(=O)NC2CCOC(C)(C)C2)cc1 (stereo unspecified),-,?,-,-,-,-,-
CCn1nc(C)c(/C=C/C(=O)Nc2ccc(C)cc2C)c1C,-,?,-,-,-,-,-
CC(C)Oc1ccc(CNC(=O)c2cnc3sc(N4CCCC4)nn3c2=O)cc1,.,.,.,.,.,-,.
COc1cc(-c2nnc(SCc3cc(=O)oc4cc(O)c(O)cc34)o2)cc(OC)c1OC,-,6.3µM,-,-,-,-,-
O=C1/C(=C\c2ccc(O)c(O)c2)Oc2c1ccc(O[C@@H]1O[C@H](CO)[C@@H](O)[C@H](O)[C@H]1O)c2O,-,.,.,.,-,.,.
COc1cccc(/C=N/NC(=O)C(C)n2nc(C)c([N+](=O)[O-])c2C)c1O (stereo unspecified),34.8,11.2µM,-,-,-,-,-
CC1(c2nnc(Cc3ccccc3)o2)CC(c2ccc(OC(F)(F)F)cc2)=NO1 (stereo unspecified),.,10µM,.,.,.,-,-
CCN1C(=O)c2ccccc2S(=O)(=O)c2ccc(C(=O)NCc3ccc(C)cc3)cc21,.,.,.,.,.,-,.
